Where “and” joins values, the source holds several entries; their conditions need not be identical. Equal entries are not always repeated. This is part of a sample that, as a whole, favours compounds with a hit. Of some 83,000 tested, about 20% had one in any assay.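 Growth was measured after 48 h exposure to one concentration of compound in 96-well plates. Values under 10 count as active.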 Calls of active or inactive are those of the source.
These molecules were tested on MDA-MB-468 breast (assay: NCI-60 one-dose screen, 48 h (100 = growth as untreated, 0 = no growth, -100 = all killed)). Conditions: 10 µM unless noted.
In the case of `COc1cc(NCC(=O)Nc2cc(Nc3cccc(C(F)(F)F)c3)ncn2)c(Cl)c(OC)c1Cl`, the growth is reported as 101% (inactive). For `O=C1/C(=C/c2ccccc2O)N=C2SCCCN12`, the growth was 99.2% (inactive). `C=C[C@@H]1C[C@@H]2Cc3cc(F)ccc3N1O2` was tested, and the growth was 116% (inactive). `CC(C)c1ccc(C(=O)OC(=O)c2ccc(C(C)C)cc2)cc1` was tested, and the growth was 110% (inactive). For `Cc1ccc(Nn2c(SCC(=O)Nc3nc(-c4ccccc4)cs3)nc(C)c2C)cc1`, the growth was 17.7% (inactive). `CN1CCN(Cc2ccc(NC(=O)c3cncc(C#Cc4cnc(N)c5ccc(C#N)cc45)c3)cc2C(F)(F)F)CC1` was tested, and the growth was -58.4% (active). For `O=C1/C=C/[C@@H](O)[C@@H]2C[C@@H](O)C[C@H]2/C=C/CCC[C@H](CO)O1`, the growth was -20.1% (active). With `S=C(NCc1ccccc1)NCc1ccccc1` the growth was 101% (inactive). With `CCCC(O)Cn1ncc(C(=O)OCC)c1NC(=O)NCc1ccccc1F` (stereo not given) the growth was 75.9% (inactive). With `CCN1C2CCC1/C(=C\c1ccccc1)C(=O)/C2=C/c1ccccc1` the growth was 16.1% (inactive). In the case of `Nc1ccc(Br)cn1`, the growth is reported as 93.6% (inactive). With `CS(=O)(=O)Nc1cccc(-c2ccc3ncnc(Nc4ccc(F)c(Cl)c4)c3c2)c1` the growth was -26% (active). With `Cc1cccc(-n2c(C)nc3ccc(N4CCCNC4=O)cc3c2=O)c1` the growth was 99.4% (inactive). In the case of `COc1cc(-c2nc(SCCC(C)C)nc(NNC(=O)c3ccncc3)c2C#N)cc(OC)c1OC`, the growth is reported as 77.7% (inactive). In the case of `CCN(CC)Cc1cc(Nc2ccnc3cc(Cl)ccc23)ccc1OC`, the growth is reported as 93.6% (inactive). For `COc1ccc(/C=C(/c2ccccc2)[N+](=O)[O-])cc1`, the growth was -77.6% (active). `CCOC(=O)c1cc(/C=C/c2cccc(Cl)c2)on1` was tested, and the growth was 60.3% (inactive). `C#CCOc1cccc(Nc2ncnc3c(NC(=O)C=C)cccc23)c1` was tested, and the growth was -15.2% (active). `CN(C)c1ccc(/C=C\C2=[N+](C)c3ccccc3C2(C)C)cc1` was tested, and the growth was 11% (inactive). In the case of `CC(C)CCC[C@@H](C)[C@H]1CC[C@H]2[C@@H]3CC=C4C[C@@H](C(C(=O)O)C(=O)O)CC[C@]4(C)[C@H]3CC[C@]12C`, the growth is reported as -32% (active). With `N#Cc1c(-c2ccccc2)c(C#N)c2c(C#N)c(N)nn2c1N` the growth was 25.9% (inactive). For `O=C(C1=Cc2cc3ccccc3n2Cc2cnnn21)c1ccc(O)cc1`, the growth was 62.2% (inactive). With `O=C(Nc1cccc(-n2ccc3c(NC(=O)c4ccccc4)nccc32)c1)c1ccc(Cl)c(C(F)(F)F)c1` the growth was -86.9% (active) and 85.1% (inactive). In the case of `Cc1ccc(-c2c(Br)c(OC(=O)CO[C@@H]3C[C@H](C)CC[C@H]3C(C)C)c(-c3ccc(C)cc3C)c(Br)c2OC(=O)CO[C@H]2C[C@@H](C)CC[C@@H]2C(C)C)c(C)c1`, the growth is reported as 34.5% (inactive). With `CCOC(=O)c1c(O)cc(-c2ccccc2)cc1-c1sc(N(C)Cc2ccccc2)nc1Cl` the growth was 111% (inactive). With `COc1ccc(C(O)c2cc3c(N)c(C(=O)Nc4ccc(Br)cc4)sc3nc2C)cc1` (stereo not given) the growth was -0.733% (active). With `OCC1OC(n2cnc3c(N/N=C\c4ccccn4)ncnc32)C(O)C1O` (stereo not given) the growth was -24% (active). For `C=C(C)[C@@H]1CC[C@]2(CN)CC[C@]3(C)[C@H](CC[C@@H]4[C@@]5(C)CCCNC(C)(C)[C@@H]5CC[C@]43C)[C@@H]12`, the growth was -65.5% (active). In the case of `CC(C)OC1OC(OC(C)C)C(OC(C)C)OC1OC(C)C` (stereo not given), the growth is reported as 101% (inactive). In the case of `O=C(N/N=C\c1cc(Cl)ccc1O)N/N=C/c1cc(Cl)ccc1O`, the growth is reported as 61.5% (inactive). In the case of `O=NN(CC(=O)N/N=C/C=C\c1ccccc1)CC(=O)N/N=C/C=C/c1ccccc1`, the growth is reported as 91.1% (inactive). In the case of `Cc1nn(-c2ccccc2)c2ncnc(N/N=C/c3ccccc3)c12`, the growth is reported as 84.3% (inactive). In the case of `CCOC(=O)N1CCc2c(sc3c2C(=O)N[C@H](c2ccc(OC)cc2)N3)C1`, the growth is reported as 101% (inactive). With `CCCCCCC[C@@H](O)CC(=O)N[C@H](CCCCN)C(=O)N[C@H](Cc1c[nH]c2ccccc12)C(=O)NC(CCCCN)C(=O)N[C@H](CC(C)C)C(=O)N[C@H](Cc1ccccc1)C(=O)N[C@H](CCCCN)C(=O)N[C@H](CCCCN)C(=O)N[C@H](CC(C)C)C(=O)N1CCCC1C(=O)N[C@H](CCCCN)C(=O)N[C@H](Cc1ccccc1)C(=O)N[C@H](CC(C)C)C(=O)N[C@H](Cc1c[nH]cn1)C(=O)N[C@H](CC(C)C)C(=O)N[C@H](C)C(=O)N[C@H](CCCCN)C(=O)N[C@H](CCCCN)C(=O)N[C@H](Cc1ccccc1)C(=O)O` (stereo not given in full) the growth was -58.2% (active). In the case of `Nc1ncc(-c2ccc3ncnc(N4CCc5ccc(Cl)cc54)c3c2)cn1`, the growth is reported as -38% (active). In the case of `CC(C)Cc1ccc(C(C)C(=O)NCc2ccc(Cn3c(=O)sn(-c4ccc(Cl)cc4)c3=O)cc2)cc1` (stereo not given), the growth is reported as 54.4% (inactive). `CC[C@]12C=CCN3CC[C@@]4(c5ccc(OC)cc5N(C)[C@H]4[C@@](O)(C(=O)OC)[C@@H]1OC(=O)CCCN1CCOCC1)[C@@H]32` was tested, and the growth was 108% (inactive). In the case of `COc1ccc(/C(C#N)=C/c2ccccc2OC)cc1`, the growth is reported as -14% (active). For `C=C1C(=O)O[C@H]2[C@H]1CC/C(COC(=O)NCc1ccc(Cn3c(=O)sn(-c4ccc(I)cc4)c3=O)cc1)=C\CC[C@@]1(C)O[C@@H]21`, the growth was 29.6% (inactive). For `COC1=C(OC)C(=O)C(SC/C=C(\C)CCCC(C)CCCC(C)CCCC(C)C)=CC1=O` (stereo not given), the growth was 42.6% (inactive).

Reference: PubChem BioAssay (NCI)
